Bioassay records from PubChem BioAssay.
A selection: hits, their analogues and other compounds. The true share with any hit is near 4.8%.
DAX1 inh-1 – inhibitors of human orphan nuclear receptor DAX1 (NR0B1) | P51843 | HEK293 Gal4-DAX1 luciferase reporter, luminescence | inhibition, % at 6.75 µM | hit rate 0.99% among 340,000 | AID 504766;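 active means inhibition above the mean over all tested compounds plus 3 SD, cut at about 4.2% in these data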;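 further: 0% = DAX1-transfected cells with DMSO and 100% = empty-vector control cells with DMSO; inhibition shows as a rise in luminescence from relieved DAX1 repression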
Target sequence (P51843 207-470 limits assumed): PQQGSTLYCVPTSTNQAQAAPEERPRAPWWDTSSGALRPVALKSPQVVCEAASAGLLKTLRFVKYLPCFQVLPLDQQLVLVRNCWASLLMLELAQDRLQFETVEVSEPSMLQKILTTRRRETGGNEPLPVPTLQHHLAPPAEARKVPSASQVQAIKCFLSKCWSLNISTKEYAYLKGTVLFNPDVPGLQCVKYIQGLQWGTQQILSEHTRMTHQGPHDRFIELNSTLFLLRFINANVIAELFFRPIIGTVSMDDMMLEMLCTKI
DAX1 inh-2 – inhibitors of DAX1 repression of SF-1 activated StAR promoter; HEK293T StAR-luciferase reporter, SF-1/DAX-1 repression relief; hit rate 1.1% among 370,000; AID 652010; inhibition, % at 6.8 µM;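 active means inhibition above the mean over all tested compounds plus 3 SD, cut at about 3.6% in these data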;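 further: 0% = DAX-1 cells with DMSO and 100% = cells lacking DAX-1 with DMSO; higher inhibition means more luminescence from relief of DAX-1 repression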
hcDAF-12 act – H. contortus DAF-12 activation, primary screen. HEK293 hcDAF-12 lit1-tk-luc reporter, luminescence; 0% DMSO, 100% Δ7-dafachronic acid. AID 652067. hit rate 1.4% among 370,000. activation, % at 6.8 µM;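 active means activation above the mean of all tested compounds plus 3 SD, cut at about 5.5% in these data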;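 further: 100% = response to 3 µM Δ7-dafachronic acid high control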
ssDAF-12 act – activators of S. stercoralis DAF-12 nuclear receptor | HEK293 ssDAF-12/GRIP1 lit1-tk-luc reporter, luminescence; % of 3 µM dafachronic acid response | activation, % at 6.8 µM | hit rate 1% among 370,000 | AID 652126;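 active means activation above the mean over all tested compounds plus 3 SD, cut at about 0.9% in these data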;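 further: 0% = DMSO-only wells and 100% = 3 µM delta7-dafachronic acid wells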
SMARCA2 activ – increases SMARCA2 function in MMTV reporter cells | MG213 cells, MMTV-luciferase reporter, dexamethasone, overnight | activation, % at 9.1 µM | hit rate 1% among 370,000; in the data active means activation above about 7.8%;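 further: 0% = vehicle wells and 100% = reference activator wells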
hgDAF-12 ag – hgDAF-12 agonism, primary luciferase screen. HEK293 GAL4-hgDAF12 UAS-luciferase reporter, agonist luminescence; normalized to butyrate control. AID 687014. activation, % at 6.8 µM. hit rate 1.8% among 370,000;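 active means activation above a cutoff set at the mean of all screened compounds plus 3 SD, cut at about 10% in these data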;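 further: 0% = DMSO wells and 100% = sodium butyrate wells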
DAX1 inh confirm – confirmation of human DAX1 (NR0B1) inhibitors. shares compounds with DAX1 inh-2. HEK293T StAR-promoter luciferase reporter, SF-1/DAX-1 repression. inhibition, % at 6.8 µM. hit rate 87% among 2,400. AID 652134;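 active means inhibition above the average of every tested compound plus 3 SD, cut at about 3.8% in these data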;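 further: 0% = DAX-1 cells with DMSO and 100% = no DAX-1 control cells with DMSO; active compounds raise luminescence by relieving repression of the StAR reporter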
Target sequence (P51843 whole entry, looked up): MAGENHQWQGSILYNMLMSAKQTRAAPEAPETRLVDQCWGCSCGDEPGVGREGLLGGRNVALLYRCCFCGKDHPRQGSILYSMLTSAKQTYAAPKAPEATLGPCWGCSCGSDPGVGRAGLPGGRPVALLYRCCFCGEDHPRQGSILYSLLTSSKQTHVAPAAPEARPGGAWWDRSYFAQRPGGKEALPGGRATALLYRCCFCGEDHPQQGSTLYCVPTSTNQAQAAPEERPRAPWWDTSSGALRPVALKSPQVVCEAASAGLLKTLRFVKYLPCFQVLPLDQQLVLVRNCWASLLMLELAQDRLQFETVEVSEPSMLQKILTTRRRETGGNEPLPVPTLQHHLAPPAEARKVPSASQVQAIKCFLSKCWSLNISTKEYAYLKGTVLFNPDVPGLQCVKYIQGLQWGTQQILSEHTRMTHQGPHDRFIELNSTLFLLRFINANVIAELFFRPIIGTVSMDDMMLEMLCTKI
SF1 AF2mut Luc – counter-screen for DAX1 inhibitors: nonselective inhibitors with SF-1 AF2 mutant; shares compounds with DAX1 inh-2; HEK293 StAR-luciferase, luminescence; inhibition, % at 6.8 µM; hit rate 78% among 2,400; AID 652136;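 active means inhibition above the mean of all tested compounds plus 3 SD, cut at about 3% in these data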;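 further: 0% = DAX-1 transfected cells with DMSO and 100% = cells without DAX-1 with DMSO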
SMARCA2 conf – confirmation of SMARCA2 (BRM) function activators; hit rate 30% among 3,500; activation, % at 9.1 µM; AID 652260; shares compounds with SMARCA2 activ; MG213 cells, MMTV-luciferase with dexamethasone, luminescence, overnight; MG213 cells expressing E1A, Rb sequestered; DMSO wells 0%, reference activator 100%;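 active means activation above its plate's cutoff, the mean activation of tested wells plus 3 SD, cut at about 7.9% in these data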
GAL4-VP16 Luc – activates GAL4-VP16 luciferase, flagging SMARCA2 activator hits. activation, % at 9.1 µM. HEK293 GAL4-VP16 pG5luc reporter, luciferase luminescence; scaled: DMSO wells 0%, SAHA wells 100%. AID 686939. hit rate 41% among 3,500. shares compounds with SMARCA2 activ;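 active means activation above the solvent-only control well mean plus 3 SD, averaged across control plates, cut at about 5.2% in these data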
LXRb hcDAF ctr – counter-screen for hcDAF-12 agonists: agonists of human LXR-beta | activation, % at 6.8 µM | 3,400 tested, under 10 active | shares compounds with hcDAF-12 act | HEK293 Gal4-LXR tk-luc reporter, luminescence, 24 h; normalized: DMSO 0%, positive control 100% | AID 743027;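 active means mean percent activation of the reporter above a cutoff set as the average over tested compounds plus their standard deviation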
hcDAF12 conf – confirmation of H. contortus DAF-12 agonists; AID 743032; shares compounds with hcDAF-12 act; hit rate 61% among 3,400; activation, % at 6.8 µM; HEK293 hcDAF-12 lit1-tk-luc reporter, luminescence; % of Δ7-dafachronic acid response;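 active means mean activation across triplicate tests above the threshold derived from the earlier primary screen, cut at about 5.5% in these data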;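 further: 0% = DMSO only wells and 100% = 3 µM Δ7-dafachronic acid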
hgDAF12 conf – confirmation of H. glycines DAF-12 agonists; HEK293 GAL4-hgDAF12 luciferase reporter, agonist mode; percent of butyrate response; hit rate 80% among 3,300; activation, % at 6.8 µM; AID 743050; shares compounds with hgDAF-12 ag;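 active means mean activation over triplicate wells above the hit cutoff derived from the earlier primary screen, cut at about 11% in these data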;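 further: 0% = DMSO low control and 100% = 2 mM sodium butyrate high control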
LXRb DAF12 ctr – activates human LXR-beta, counter-screen for DAF-12 agonists | shares compounds with hgDAF-12 ag | HEK293 Gal4-LXR luciferase reporter, 24 h | activation, % at 6.8 µM | 3,300 tested, under 10 active | AID 743051;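 active means mean activation of the triplicate above a set limit carried over from the primary screen, none filed active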
* hit, by the source's call; . = no result shown.

SMILES	DAX1 inh-1	DAX1 inh-2	hcDAF-12 act	ssDAF-12 act	SMARCA2 activ	hgDAF-12 ag	DAX1 inh confirm	SF1 AF2mut Luc	hgDAF12 conf	LXRb DAF12 ctr	others
COc1ccc(NC(=O)c2noc3c2CCCCC3)cc1	2.8	4.5*	5.7*	-0.4	4.4	20.2*	11.5*	5.5*	18.1*	0.7
Cc1cccnc1NC(=O)Cn1nc(-c2ccccc2)oc1=S	0.8	4.9*	3.8	1.0*	1.4	19.2*	11.6*	7.5*	16.8*	0.6
c1ccc(SCCN2CCc3ccccc3C2)cc1	-0.6	0.6	0.2	-0.3	-0.1	4.8	.	.	.	.
Cn1c(=O)c2cc(S(=O)(=O)N3CCN(Cc4ccccc4)CC3)ccc2n(C)c1=O	.	0.4	1.9	-0.8	-4.0	0.2	.	.	.	.
COc1ccc(C2C(C(=O)Nc3ccc(Cl)cc3)CCC(=O)N2c2ccc(OC)cc2)cc1 (configuration not stated)	.	-1.3	-3.0	-1.6	-1.1	-4.2	.	.	.	.
Cc1nn2cc(-c3ccccc3)nc2s1	-1.0	5.7*	4.2	-0.7	0.9	14.2*	10.3*	7.5*	15.0*	0.9
COc1ccc(C(=O)/C=C/c2cccs2)c(OC(=O)N2CCOCC2)c1	-1.1	-0.6	-0.1	-0.8	0.7	-1.1	.	.	.	.
Cc1nnc(NC(=O)COc2ccc3c(C)cc(=O)oc3c2)s1	-0.7	0.6	1.8	-0.7	1.3	-0.5	.	.	.	.
COC(=O)[C@]12C[C@H](CC(=O)N3CCCCC3)C(=O)N(Cc3ccccc3)C1=C[C@H](C(C)(C)C)O[C@@H]2C	.	-0.3	-1.4	-0.4	-4.7	-0.8	.	.	.	.
COc1ccc2oc(-c3ccccc3)cc(=O)c2c1	.	5.8*	7.6*	1.1*	4.6	13.5*	13.2*	5.4*	16.1*	1.4	LXRb hcDAF ctr=1.8;hcDAF12 conf=8.5*
Cc1ccnc(NC(=O)C2CC(=O)N(c3ccc4c(c3)OCCO4)C2)c1 (configuration not stated)	0.6	11.6*	3.6	-0.3	4.2	15.4*	12.5*	6.2*	15.9*	0.9
Cc1c(C#N)c(O)n(CCO)c(=O)c1N=Nc1ccc(S(N)(=O)=O)cc1	0.1	-1.4	-0.9	-1.9	-4.9	-1.6	.	.	.	.
O=C(NC1CCCC1)C1(C(=O)C2CC2)CC(c2ccccc2C(F)(F)F)=NO1 (configuration not stated)	.	-0.2	1.2	-0.9	-2.3	-1.2	.	.	.	.
CSCCC(=O)N1CCC(n2nccc2NC(=O)c2ccc3c(c2)OCO3)CC1	2.9	6.3*	2.1	0.4	1.5	23.1*	6.3*	5.7*	16.5*	0.4
CC(C)N1CCC(=NNC(=O)c2cccs2)CC1	1.0	9.6*	6.1*	1.5*	5.3	14.3*	2.4	2.3	4.2	0.0
O=C(c1cc2c(ccc3ccccc32)o1)N1CCCCC1	0.7	14.8*	6.8*	1.2*	7.3	18.0*	14.6*	8.7*	13.8*	0.8	LXRb hcDAF ctr=1.2;hcDAF12 conf=4.3
CCNC(=O)Nc1ccc2c(c1)C(=O)N(C)[C@H]1CC[C@@H](CC(=O)NCCN3CCCC3)O[C@@H]1CO2	.	-0.1	0.6	-0.4	0.7	5.9	.	.	.	.
CC(C)Nc1ncnc2c1cnn2-c1ccccc1	0.0	5.4*	4.0	-0.3	-0.4	16.8*	7.2*	4.2*	12.2*	0.8
O=C(CSc1nnc(-c2csc3c2CCCC3)o1)Nc1ccccc1	-0.2	10.4*	14.3*	2.1*	2.9	17.7*	19.1*	7.2*	16.0*	1.2	LXRb hcDAF ctr=2.2;hcDAF12 conf=18.9*
Cc1ccccc1Cn1cc(CN2[C@@H](C)COc3cc(Br)ccc3S2(=O)=O)nn1	.	-1.1	0.5	-1.7	-2.8	-1.2	.	.	.	.
CN(Cc1ccccc1)C(=O)OCc1cn(Cc2ccccc2Cl)nn1	.	0.4	-2.1	-1.2	3.0	-1.0	.	.	.	.
Cc1ccc(O)c(-c2cc(C(=O)Nc3cccnc3)[nH]n2)c1	7.0*	4.8*	1.7	-0.1	6.6	18.8*	12.8*	6.2*	13.2*	0.7
CCCCc1c(-c2ccccc2OC)ncn1Cc1cccc(F)c1F	.	0.4	0.1	-0.4	-0.6	0.2	.	.	.	.
O=C(NCCc1ccccn1)c1ccc(OC(F)F)cc1	2.7	5.4*	3.9	-1.0	4.6	15.8*	9.3*	3.8*	14.9*	0.5
O=C(O)c1cccc(N/N=C/c2ccc(-c3ccccc3)cc2)c1	-2.7	4.7*	4.1	0.5	5.5	16.0*	22.2*	10.3*	27.5*	1.2
Cn1c(=NC(=O)c2ccco2)sc2ccccc21	2.7	7.1*	19.9*	4.0*	2.9	21.1*	8.1*	4.9*	20.0*	0.9	LXRb hcDAF ctr=1.3;hcDAF12 conf=15.7*
O=C(Nc1ccc2c(c1)CCC2)c1ccccc1	0.1	5.6*	6.0*	0.3	2.6	16.9*	15.0*	6.5*	19.2*	1.1
COC(=O)[C@@]12CCCCC=C1N(CCc1ccc(Cl)cc1)C(=O)[C@H]2CC(=O)NCc1cccc(C(F)(F)F)c1	.	-1.8	-1.0	-1.0	-2.9	0.7	.	.	.	.
O=[N+]([O-])c1ccc(COc2ccc(CN3CCOCC3)cc2)cc1	-1.5	7.7*	3.4	-0.5	5.3	17.8*	4.2*	1.2	9.4	0.6
